Reference: PubChem BioAssay AID1377 (University of Pittsburgh Molecular Library Screening Center, 2008)
Several values for one entry are separate records, joined by “and”; a condition that tells them apart may be missing. Identical values can stand only once. Hit rate of the full screen: of about 220,000 compounds, about 830 (0.38%) were called active.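 How the source made its calls: active means activation, scaled between plate controls, above about 75% (limit read from the data); inactive means activation under that limit.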 This excerpt belongs to a sample that is enriched for actives.

Assay: inhibitors of zVAD-triggered necroptosis, primary screen, L929 cells (AID 1377);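 further: 0% = zVAD with DMSO and 100% = DMSO alone without zVAD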
Details: ATP luminescence, 24 h, at 10 µM, active compounds read high; with zVAD 60 µM unless noted

Compound	viability rescue
COc1ccc(CNC(=O)CN2CCC(n3nnc4cc(F)ccc43)CC2)cc1	-0.59% (inactive)
COc1cc(OC)c(OC)cc1/C=N/Nc1ncnc2c1[nH]c1ccc(C)cc12	78.9% (active)
CC(=O)c1cc(C#N)c(SCC(=O)Nc2nccs2)nc1C	82.9% (active)
CCNc1nc(NCC)nc(N/N=C/c2ccc(O)c(OC)c2)n1	0.27% (inactive)
Cc1ccc(NC(=O)C/C(N)=N/O)cc1Cl	1.11% (inactive)
COc1ccc(-c2nc3cnccn3c2NC(C)(C)CC(C)(C)C)cc1O	0.13% (inactive)
Cc1cc(NC(=O)c2cnn3cccnc23)n(-c2ccccc2)n1	77.7% (active)
CN(C)S(=O)(=O)c1ccc(NC(=O)COC(=O)Cn2[nH]c(=O)c3ccccc3c2=O)cc1	0.01% (inactive)
CC(NC(=S)NC1CCCCC1)C(c1ccccc1)N1CCOCC1 (centres undefined)	-0.76% (inactive)
Brc1cc(/C=N/n2cnnc2)oc1Br	0.56% (inactive)
O=C(/C=C/c1cccs1)NCc1cccnc1	0.04% (inactive)
CN1CCN(C2=NCCO2)CC1	1% (inactive)
Cc1ccc(NC(=S)NC(=O)/C=C/c2ccc(Cl)cc2)cc1	0.00667% (inactive)
Oc1ccc(-c2onc3ccc(Cl)cc23)cc1	82.9% (active)
COc1ccc(Cl)cc1NC(=O)COC(=O)C(CC(C)C)N1C(=O)C2CC=CCC2C1=O (centres undefined)	0.49% [with zVAD 20 µM] (inactive)
Cn1c(C(=O)NCCCN2CCN(c3cccc(Cl)c3)CC2)cc2c(=O)n(C)c3ccccc3c21	4.61% (inactive)
COc1ccc2nc(NC(=O)c3ccc(Br)s3)sc2c1	0.35% (inactive)
COc1ccc(C(CCN(Cc2ccc(OC)c(OC)c2)C(=O)CCl)c2ccccc2)cc1 (centres undefined)	36.4% [with zVAD 20 µM] (inactive)
Cn1ccc(NC(=O)Nc2ccc(Cl)cc2)n1	75.5% (active)
COc1ccc(Br)c2c1C(=O)CC2	1.09% (inactive)
Cc1cccc(NC(=O)CSc2nc3c(c(=O)[nH]2)CCCC3)c1C	0.25% (inactive)
O=C(COC(=O)c1ccc(Cl)nc1)NCc1cccs1	1% (inactive)
COC(=O)C1=C(C)N(C(C)c2ccccc2)C(=O)/C1=C\c1ccco1 (centres undefined)	10.9% (inactive)
CCOC(=O)C1(Cc2ccc(Cl)cc2)CCN(C(=O)C2=NNC(=O)CC2)CC1	-0.11% (inactive)

Compound	viability rescue
COc1ccccc1-n1cnc2cc(C(=O)NCC3CCCO3)ccc21 (centres undefined)	1.84% (inactive)
COc1cc(Cl)c(C)cc1NC(=O)COC(=O)c1cc(SC)ccc1Cl	-0.03% [with zVAD 20 µM] (inactive)
Cc1ccc(C(=O)Nc2ccccc2C(=O)NC2CCCCC2)cc1S(=O)(=O)N1CCOCC1	-0.61% (inactive)
Cc1cc(C)nc(NNC2=CC(=O)CC(C)(C)C2)n1	0.66% (inactive)
Cc1cccc(NC(=O)/C=C/c2ccc3c(c2)OCO3)n1	0.85% [with zVAD 20 µM] (inactive)
Cc1cc(-n2cnc(-c3cn(C)nc3C)n2)no1	80.2% (active)
O=C(Nc1cccnc1)c1cc([N+](=O)[O-])ccc1Cl	13.3% (inactive)
COc1ccc(C(=O)NNC(=O)c2cnccn2)cc1[N+](=O)[O-]	-0.17% (inactive)
Cc1cc(C(=O)N2CCC(C(=O)O)CC2)c(C(F)(F)F)o1	-0.1% (inactive)
COc1cc([C@H](Cc2ccccc2)NC(C)=O)oc(=O)c1	-0.39% (inactive)
Cc1ccccc1C(=O)N1CCC(C(=O)Nc2ccc(S(=O)(=O)N(C)C(C)C)cc2)CC1	-0.58% (inactive)
COc1ccc(CN2C(=O)C(C)S/C2=N/N=C/c2ccco2)cc1 (centres undefined)	0.28% (inactive)
COc1ccc(/C(N)=N/OC(=O)Cc2ccccc2)cc1	0.52% (inactive)
CC(C)OCCCNc1ncnc2c1[nH]c1ccc(F)cc12	4.34% [with zVAD 20 µM] (inactive)
CCN(CC)S(=O)(=O)c1ccc(Cl)c(NC(=O)c2ccncc2)c1	0.44% (inactive)
C=CCn1c(P(C)(=O)O)nc2ccccc21	0.44% (inactive) and 0.28% (inactive)
O=C(CSc1ccc([N+](=O)[O-])cn1)Nc1ccc(N2CCOCC2)cc1	16.6% (inactive)
O=C(COC(=O)/C=C/c1nc2ccccc2s1)Nc1ccccc1Oc1ccccc1	0.66% (inactive)
NC(=O)C1(N2CCCCC2)CCN(C2CC(=O)N(Cc3ccc(N4CCCC4=O)cc3)C2=O)CC1 (centres undefined)	0.13% (inactive)
Cc1ccc(NC(=O)NC(=O)N(C2CCCCC2)S(=O)(=O)c2ccccc2)cc1	2.56% (inactive)
CCc1c(SCCC(=O)O)nc2ccccc2c1C	5.34% (inactive)
CC(=O)Nc1cccc(C(=O)Nc2nc(C)cs2)c1	-1.49% (inactive)
Cc1ccccc1NC(=O)CNc1ccccc1N1CCCCC1	0.17% [with zVAD 20 µM] (inactive)
CC(=O)c1ccc(S(=O)(=O)N2CCN(c3nc4c(C)c(C)ccc4cc3C#N)CC2)cc1	1.16% (inactive)

Compound	viability rescue
CC1CC(C)(C)n2c(O)c(N=NC(N)=S)c3cccc1c32 (centres undefined)	-0.69% (inactive)
CCOc1ccc(C(=O)Nc2nccs2)cc1[N+](=O)[O-]	80.9% (active)
Fc1ccc2c(c1)C(c1cccnc1)=NNC(c1cccs1)=N2	0.66% (inactive)
Cn1cccc1C(=O)Nc1nccs1	66.4% [with zVAD 20 µM] (inactive)
CCCCn1c(=O)c(CCC(=O)OCC(=O)Nc2ccc(C)c(Cl)c2)nc2ccccc21	0.2% [with zVAD 20 µM] (inactive)
COc1ccc(-c2csc(Nc3ccc(O)cc3)n2)cc1	93% (active)
CCOC(=O)/C(C#N)=C/c1ccc(N2CCCCC2)cc1	68.5% (inactive)
NC1=NC[C@@H](Cc2ccc(O)cc2)N1CC1CCCCC1	0.84% (inactive)
CCOc1cc2[nH]c(=O)n(Cc3ccc(C(=O)NCCCN4CCCC4=O)cc3)c(=O)c2cc1OCC	0.03% (inactive)
Cc1ccc(NC(=O)COc2ccc(-n3ccnc3)cc2)cc1Cl	76.3% [with zVAD 20 µM] (active)
C/C(=C/C(=O)N1CCN(C)CC1)C(=O)O	0.98% (inactive)
COc1ccc(-n2cnc3cc(NCc4ccco4)ccc32)cc1	79.9% (active)
Clc1ccc2nc(-c3ccccc3)nc(C(Cl)Cl)c2c1	37.5% (inactive)
Cc1cccc(-n2nc3c(c2NC(=O)c2ccc(Br)o2)CSC3)c1C	0.18% [with zVAD 20 µM] (inactive)
CC[C@H]1CN2CCc3cc(OC)c(OC)cc3[C@@H]2C[C@@H]1C[C@H]1NCCc2cc(OC)c(OC)cc21	79.5% (active)
COC(=O)c1cccnc1NC(=S)NC(C)C	-0.14% (inactive)
CC(=O)Nc1ccc(/C=C/C(=O)c2ccccc2)cc1	0.6% (inactive)
CCOc1ccc(NC(=O)c2ccc(CSc3nnnn3C)cc2)cc1	1.6% (inactive)
Oc1ccc(/C=N/Nc2ccc(C(F)(F)F)cn2)cc1O	78.6% (active)
CN(C)S(=O)(=O)Oc1ccccc1C(=O)Nc1ccccc1Cl	-0.16% (inactive)
COCCN1C2=C(COC(C)(C)C2)C(=S)NC1c1ccccc1 (centres undefined)	0.35% (inactive)
Cc1nccn1CC(=O)N/N=C/c1ccc(O)c(O)c1	0.09% [with zVAD 20 µM] (inactive)
COc1ccc(Nc2nc(-c3ccccc3)cs2)cc1	0.79% (inactive)
c1ccc2c(c1)CSc1sccc1C2=C1CCNCC1	1.55% (inactive)

Compound	viability rescue
CCOc1cccc2c1OC1(CCCCC1)N1N=C(c3cccnc3)CC21 (centres undefined)	1.15% (inactive)
Cc1ccc(NC(=O)NC2CCCCC2)cc1S(=O)(=O)N1CCOCC1	75.4% (active)
CC1=NNC(=O)C1CC(=O)N/N=C/c1ccncc1 (centres undefined)	-0.36% (inactive)
Cc1ccc(CNC(=O)c2cccnc2Cl)cc1	0.12% (inactive)
O=C(Cc1coc2ccc3ccccc3c12)NCc1cccs1	0.48% (inactive)
CCn1c(SCCC(C)C)nnc1-c1c[nH]c2ccccc12	81.2% [with zVAD 20 µM] (active)
Cc1cc(=O)oc2cc(OCC(=O)Nc3nnc(C4CC4)s3)ccc12	-0.67% (inactive)
CC(C)NC(=S)NN=C1CCCCCCCCCCC1	0.38% (inactive)
CCn1c(CN2C(=O)CSc3ccccc32)n[nH]c1=S	0.15% (inactive)
COc1c(N2CCN(C(=S)Nc3ccccc3F)C(C)C2)c(F)cc2c(=O)c(C(=O)O)cn(C3CC3)c12 (centres undefined)	-0.64% (inactive)
COc1ccc(-c2csc(Nc3ccccn3)n2)cc1	1.69% (inactive)
COCCCNC(=O)c1ccc2c(c1)ncn2-c1ccccc1OC	13.6% (inactive)
O=C(CCN1CCN(c2ccccc2)CC1)NNC(=S)Nc1ccccc1	1.61% (inactive)
COC(=O)Cn1cc(/C=C/[N+](=O)[O-])c2ccccc21	-0.01% (inactive)
O=C(N/N=C/c1cccc([N+](=O)[O-])c1)c1ccncc1	-0.83% (inactive)
CC(=O)Oc1ccc(C(=O)Nc2nccs2)cc1	101% [with zVAD 20 µM] (active)
COc1cc2nc(Cl)nc(NCCO)c2cc1OC	0.24% (inactive)
CCn1c(SCC(=O)Nc2nc3ccc(OC)cc3s2)nnc1-c1ccoc1C	88.1% [with zVAD 20 µM] (active)
Cc1ccc2cc(/C=N/Nc3ccc(C(=O)O)cc3)c(Cl)nc2c1	1.59% (inactive)
Cc1ccc2[nH]c3c(=O)n(Cc4ccccn4)cnc3c2c1	0.13% [with zVAD 20 µM] (inactive)
Cc1ccc(Nc2nnc(SCc3ccccc3)s2)cc1	1.32% [with zVAD 20 µM] (inactive)
C/C(Cc1ccccc1)=N\NC(=O)CNC(=O)c1ccc2c(c1)OCCO2	0.03% (inactive)
